Hits are enriched below; roughly 2.8% of the tested compounds scored in any of these assays.
POLH inh: inhibitors of human DNA polymerase eta; recombinant Pol eta, fluorescent DNA replication assay; 390,000 tested, 1.2% active; Q9Y253; Potency, µM (titrated, usually from 114 µM), for the others: at the top dose activity change, negative = inhibition, usual class: inhibitors; also: potency is read from the fitted curve at half-maximal effect; % is scaled to controls: 0 for no effect and ±100 for the full control effect
Target sequence (Q9Y253 whole entry, looked up): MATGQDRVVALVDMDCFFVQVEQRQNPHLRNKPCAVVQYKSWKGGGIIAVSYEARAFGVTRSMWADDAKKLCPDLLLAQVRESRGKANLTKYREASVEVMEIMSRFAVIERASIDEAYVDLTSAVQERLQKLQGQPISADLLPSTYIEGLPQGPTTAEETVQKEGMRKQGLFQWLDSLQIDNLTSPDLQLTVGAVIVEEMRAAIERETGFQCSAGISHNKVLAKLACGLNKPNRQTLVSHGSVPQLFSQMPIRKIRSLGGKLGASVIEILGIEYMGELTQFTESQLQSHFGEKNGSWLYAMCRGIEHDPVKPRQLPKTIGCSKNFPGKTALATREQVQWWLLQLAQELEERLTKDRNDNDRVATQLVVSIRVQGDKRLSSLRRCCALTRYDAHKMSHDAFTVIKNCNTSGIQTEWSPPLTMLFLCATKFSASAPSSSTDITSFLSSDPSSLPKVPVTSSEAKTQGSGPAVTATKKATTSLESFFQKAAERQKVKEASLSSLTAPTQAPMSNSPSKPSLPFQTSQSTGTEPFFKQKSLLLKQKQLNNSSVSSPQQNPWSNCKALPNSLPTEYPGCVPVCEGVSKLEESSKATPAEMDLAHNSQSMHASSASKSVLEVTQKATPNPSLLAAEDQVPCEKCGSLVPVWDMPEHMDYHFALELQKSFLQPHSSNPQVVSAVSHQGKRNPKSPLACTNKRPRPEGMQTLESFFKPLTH
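Fluorescent replication assay: 50 nM final substrate added after a 15 min room-temperature compound preincubation with 10 nM enzyme. Signal taken at 0 min and again at 10 min.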
PI5P4K alpha inh: blocks human PI5P4K alpha kinase activity; P48426; 330,000 tested, 1.2% active; max response, %; PI5P4Kalpha enzyme, ADP-Glo luminescence, 60 min; active compounds read low; active = max response of -50% or lower; inconclusive = between -30% and -50%; inactive = -30% or higher; also: value at the top dose of about 77 µM; % is scaled to controls: 0 for no effect and ±100 for the full control effect
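Luminescence from ADP-Glo served as readout of PI5P4Kalpha activity in a qHTS format. Reaction: enzyme, substrate, compound, ATP at 5 microM final, 60 min at RT.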
POLB inh: DNA polymerase beta (human) inhibition; P06746; Pol beta primer extension/strand displacement, fluorescence kinetic; Potency, µM (series often up to 114 µM), for the others: at the top dose activity change, negative = inhibition, usual class: inhibitors; 340,000 tested, 1.3% active; AID 485314; also: potency is read from the fitted curve at half-maximal effect; % is scaled to controls: 0 for no effect and ±100 for the full control effect
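Values derive from four-parameter Hill fits of normalized kinetic data: reads at 0 and 10 min following addition of 50 nM substrate to 10 nM Pol beta preincubated 15 min with compound.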
WRN helicase inh: inhibitors of human WRN helicase; Q14191; WRN helicase unwinding, fluorescent forked duplex, kinetic; Potency, µM (top dose mostly 114 µM), for the others: at the top dose activity change, negative = inhibition, hits mostly inhibitors; 360,000 tested, 0.46% active; also: potency is read from the fitted curve at half-maximal effect; % is scaled to controls: 0 for no effect and ±100 for the full control effect; nearly all actives have a fitted effect of over 55% in size
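Kinetic red-fluorescence monitoring (525/598 nm) tracks WRN helicase activity after 100 nM fluorophore-quencher forked duplex and 2 mM ATP are added to 20 nM enzyme pretreated 15 min at room temperature with compound.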
Pol iota inh: inhibitors of human DNA polymerase iota; Pol iota fluorescent replication assay, 10 min; Potency, µM (series often up to 115 µM), inactives show at the highest dose activity, negative = inhibition, hits mostly inhibitors; AID 588590; 390,000 tested, 1% active; also: potency is read from the fitted curve at half-maximal effect
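Fluorescent replication assay read twice, at 0 min and 10 min after adding 50 nM (final) substrate. Enzyme (10 nM) and compounds were first incubated 15 min at room temperature; enzyme-free buffer wells were negative controls.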
Pol kappa inh: DNA polymerase kappa (human) inhibition. Q9UBT6. purified Pol kappa, fluorescent DNA synthesis assay, 10 min. Potency, µM (highest dose often 107 µM), inactives show at the highest dose activity, negative = inhibition, hits mostly inhibitors. 400,000 tested, 0.53% active; also: potency is read from the fitted curve at half-maximal effect; % is scaled to controls: 0 for no effect and ±100 for the full control effect
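10 nM Pol kappa preincubated 15 min at room temperature with compounds, then reaction started with substrate at 50 nM final. Fluorescence read kinetically at 0 and 10 min; buffer-only wells served as negative control.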
* marks the source's active call; other numbers are inactive results; ? = inconclusive; / = no result given; ! = not confirmed by another sample; [ ] = remark or other dose. Unless noted, calls follow the shape of the dose curve; as a rule, active = well fitted curve in the direction sought with a large enough effect; inconclusive = small, poorly fitted or top-dose-only effect, or another doubt; inactive = no such curve, though single readings can be large; an effect the other way counts as inactive or inconclusive.

SMILES	POLH inh	PI5P4K alpha inh	POLB inh	WRN helicase inh	Pol iota inh	Pol kappa inh
Cc1cc(=O)n(C2CCS(=O)(=O)C2)[nH]1 (stereo unspecified)	-8%	1	-6%	-4%[57.1 µM]	4.5µM*	-14%
CC(=O)/C(=C/c1ccccc1)C(=O)Nc1ccccc1C	-1%	0	9%	-15%	?	-18%
N#Cc1cc(-c2cccc(Cl)c2)c[nH]c1=O	-9%	-6	10%	-5%	-2%	-16%
O=C(COc1ccccc1)NC1C(=O)N2C(C(=O)O)=C(Cl)CSC12 (stereo unspecified)	?	-2	14%	-5%	?	-36%
CC(=O)c1c(C)[nH]c(C(=O)OCC(=O)c2c[nH]c3ccccc23)c1C	1%	-1	/	8%	79µM*	-6%
O=S1(=O)CCO[C@H]2CCCC[C@@H]2N1Cc1ccccc1Br	/	/	/	/	9%	-9%
CCS(=O)(=O)N1CCN=C1SCc1ccc(F)cc1	-17%	1	-5%	-5%	23%	7%
Cc1cc(S(=O)(=O)N2CCOCC2)ccc1OCC(=O)Nc1ccc(F)cc1F	-4%	5	5%	4%	-24%	6%
COc1ccc(C2NC(=S)N3C(c4ccc(OC)cc4)NC(=S)N23)cc1 (stereo unspecified)	-13%	-90*	10%	89µM*	?	-10%
C=CCSc1nnc2nc3c(nn12)c1cc(C)ccc1n3CC=C	?	4	25µM*	?	?	2%
COc1cccc(/C(O)=C/c2nc3ccc(C(=O)NCCc4cccc(C)c4)cc3[nH]c2=O)c1	-18%	0	-2%	71µM*	14%	-9%
Cc1nnc(NC(=O)c2ccc3c(c2)NC(=O)CS3)s1	0%	-5	/	-3%	-14%	-18%
Cn1c(N)c(C(=O)COC(=O)CNC(=O)c2ccccc2)c(=O)n(C)c1=O	-20%	1	/	2%	102%	-10%
NS(=O)(=O)c1ccc(CCNc2nc3c(-c4cccc(F)c4)nnn3c3ccc(Cl)cc23)cc1	89µM*	/	?	/	34%	3%
O=c1c(Cl)c(N/N=C/c2ccc(Cl)cc2)cnn1-c1ccccc1	?	3	18µM*	?	28µM*	?
COc1cccc(N2C(=O)C(c3ccccc3)=C(c3nc4ccccc4s3)C2NC(C)=O)c1 (stereo unspecified)	-17%	-1	89µM*	-5%	1%	-2%
NC(=O)c1c(NC(=O)c2ccc([N+](=O)[O-])o2)sc2c1CCCC2	8%	-10	62%	4%	94%	4%
COc1ccc(C(=O)Oc2ccc(/C=N/Nc3ccc(Cl)c(C(=O)O)c3)cc2OC)cc1	79µM*	2	?	-20%	9%	-28%
Cc1ccc2nc(-c3ccc(NC(=O)CN4CCN(C(=O)c5ccco5)CC4)cc3)sc2c1	79µM*	/	32µM*	?	28µM*	45µM*
CCOc1ccccc1C(=O)Nc1nn[nH]n1	-14%	-3	13%	-2%	14%	-11%
O=C(CSc1cn[nH]n1)Nc1cccc(C(=O)O)c1	-16%	-64*	19%	?	?	3%
COC(=O)c1ccsc1NC(=O)c1cccc(OC)c1	-25%	2	-1%	-5%	89µM*	-5%
Cc1cn2c(N)c(C=C3C=C(Cl)C(=O)C(Cl)=C3)c(=O)nc2s1	?	-78*	-24%	-7%	41%	-5%
COc1ccccc1C(=O)Oc1ccc2c(c1)O/C(=C\c1ccncc1)C2=O	?	-57*	0%	-1%	-8%	-11%
Cc1ccc(C(=O)O)cc1N=Cc1cc(Br)cc(Br)c1O	?	-56*	0%	?	-6%	-18%
O=[N+]([O-])c1ccc(/C=C2\C=C(C(O)c3ccc([N+](=O)[O-])cc3)c3ccccc32)cc1 (stereo unspecified)	/	/	/	/	5%	-19%
N#C/C(=C\c1ccc(O)c(O)c1)C(=O)NCCCc1ccccc1	16µM*!	?	?	?	?	?
COc1ccc(C2c3c(n(C)c4ccccc34)C(=O)N2CC(=O)Nc2ccccc2Cl)cc1 (stereo unspecified)	-8%	/	-18%	/	22%	-28%

Compound activity deposited in PubChem BioAssay by National Center for Advancing Translational Sciences (NCATS).
